Compounds with a hit are over-represented: about 1.6% of the library has one in this group of screens.
KCNQ2 pot: KCNQ2 (rat) channel potentiation | CHO-K1 KCNQ2, FluxOR thallium flux fluorescence; stronger effect = higher value | B-score at 10 µM | actives 0.54% (n = 310,000) | AID 2239;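 active = fluorescence ratio B-score at least 3 SD of library B-scores, with initial fluorescence B-score within 3 of them, cut at about 5.3 in these data; same plate scores as AID 2156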;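 also: B-score of peak minus minimum over baseline fluorescence ratio after K+ and Tl+ stimulus; positive B-score means potentiation of KCNQ2 with more thallium influx and brighter signal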
Target sequence (O88943 whole entry, looked up): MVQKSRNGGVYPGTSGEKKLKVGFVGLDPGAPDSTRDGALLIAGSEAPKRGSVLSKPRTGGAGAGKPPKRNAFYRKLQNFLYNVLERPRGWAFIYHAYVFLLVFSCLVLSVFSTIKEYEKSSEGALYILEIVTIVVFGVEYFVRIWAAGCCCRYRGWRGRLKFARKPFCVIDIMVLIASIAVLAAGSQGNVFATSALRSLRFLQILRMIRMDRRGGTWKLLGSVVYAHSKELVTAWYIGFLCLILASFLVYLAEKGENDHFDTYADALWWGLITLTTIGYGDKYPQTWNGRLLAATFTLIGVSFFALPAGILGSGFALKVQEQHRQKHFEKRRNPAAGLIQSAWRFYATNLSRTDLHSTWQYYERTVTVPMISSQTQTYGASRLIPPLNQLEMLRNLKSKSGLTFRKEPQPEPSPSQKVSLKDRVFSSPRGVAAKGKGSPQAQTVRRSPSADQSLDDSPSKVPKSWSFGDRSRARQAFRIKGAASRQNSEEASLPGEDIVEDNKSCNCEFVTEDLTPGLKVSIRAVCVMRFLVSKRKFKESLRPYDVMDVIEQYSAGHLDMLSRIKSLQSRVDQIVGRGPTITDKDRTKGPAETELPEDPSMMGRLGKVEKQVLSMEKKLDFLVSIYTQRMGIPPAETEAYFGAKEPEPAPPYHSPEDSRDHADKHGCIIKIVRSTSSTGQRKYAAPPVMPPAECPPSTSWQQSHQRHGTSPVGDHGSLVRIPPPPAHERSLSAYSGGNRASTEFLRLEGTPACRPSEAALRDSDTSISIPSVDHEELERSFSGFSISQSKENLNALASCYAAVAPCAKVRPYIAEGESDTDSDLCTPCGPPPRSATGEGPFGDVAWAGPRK
KCNQ2 block: blocks the rat KCNQ2 potassium channel. CHO-K1 KCNQ2, FluxOR thallium flux, 20 min; stronger effect = lower value. B-score at 10 µM. actives 1.1% (n = 310,000). O88943;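 active = fluorescence ratio B-score at most minus 3 library SDs, with starting brightness B-score within 2 library SDs, cut at about -5.5 in these data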
Kir21 confirm: confirmation of mouse Kir2.1 potassium channel inhibitors | shares compounds with KCNQ2 pot | Kir2.1-expressing cells, FluxOR thallium flux fluorescence; stronger effect = lower value | Tl flux remaining, % of negative control (stronger effect = lower value), % at 10 µM | actives 41% (n = 2,300);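 active = Primary-screen hit whose thallium flux fell at least 3 control SD below untreated wells in both duplicates, with normal baseline fluorescence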;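 also: 0% = blank wells without stimulus and 100% = stimulated no-compound controls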
HEK293 ctr: counter-screen for Kir2.1 inhibitors: effect in parental HEK293 cells. AID 2105. shares compounds with KCNQ2 pot. FluxOR signal as % of negative control (100 = no effect), % at 10 µM. actives 19% (n = 2,300). FluxOR thallium flux fluorescence; 0% = unstimulated blank wells;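 active = dye signal at least 3 control SD above or below untreated wells in both duplicates, raw fluorescence within 3, either direction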;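 also: percent is based on the flux ratio of peak minus minimum fluorescence over baseline F0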
CHO-K1 Tl ctr: parental CHO-K1 activity in KCNQ2 potentiator counter-screen. shares compounds with KCNQ2 pot. parental CHO-K1 cells, FluxOR thallium flux fluorescence; zero = vehicle mean+3SD, 100% = vehicle-minus-blank window. activity increase over 3SD of controls, % at 10 µM. actives 43% (n = 1,200). AID 2282;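 active = signal rise of at least 3 SD above the untreated control mean, in both duplicate wells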;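 also: counter screen of KCNQ2 potentiator hits so any rise reflects channel-independent effects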
KCNQ1 pot spec: tests whether KCNQ2 potentiators also act on human KCNQ1; actives 28% (n = 1,200); CHO KCNQ1 stable, FluxOR thallium flux fluorescence; beyond 3SD, as % of vehicle-control signal; AID 2283; shares compounds with KCNQ2 pot; activation over 3SD threshold, % at 10 µM;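 active = fluorescence ratio rise of at least 3 SD of vehicle wells above their mean, in both replicate wells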;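 also: 0% = vehicle mean plus 3 SD and 100% = vehicle minus unstimulated blank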
KCNQ2 pot conf: rat KCNQ2 channel potentiator confirmation | shares compounds with KCNQ2 pot | CHO-KCNQ2 cells, FluxOR thallium flux fluorescence | potentiation, less the hit threshold, % at 10 µM | actives 68% (n = 1,200);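 active = fluorescence ratio rising 3 SD or more over the vehicle control mean in both replicates, plus primary screen hit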;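 also: peak minus minimum thallium fluorescence divided by baseline after K/Tl stimulus; 0% = vehicle mean plus 3 SD and 100% = vehicle minus unstimulated blank difference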
Kir2-1 sel: tests whether KCNQ2 potentiators also affect mouse Kir2.1 | shares compounds with KCNQ2 pot | HEK293 Kir2.1, FluxOR thallium flux fluorescence | activity over 3SD threshold, % at 10 µM | actives 2% (n = 1,200);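 active = fluorescence ratio rise of at least 3 SD above the vehicle-control mean, seen in both replicates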;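 also: 0% = vehicle mean plus 3 SD and 100% = vehicle minus no-stimulus blank window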
KCNQ2 W236L pot: KCNQ2 potentiators acting on retigabine-insensitive rat KCNQ2 W236L mutant. actives 10% (n = 940). current increase over 3SD of negative controls (%), stronger effect = higher value, % at 25 µM. shares compounds with KCNQ2 pot. CHO KCNQ2-W236L, automated patch clamp current;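 active = current increase at least 3 SD of the untreated controls above them in both duplicate recordings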
* hit, by the source's call; i = inactive; nt = no result shown.

SMILES | KCNQ2 pot | KCNQ2 block | Kir21 confirm | HEK293 ctr | others
COc1cc(NC(=O)CSc2ncnc3sc4c(c23)CCC(C)C4)c(C(=O)O)cc1OC (stereo not given) | 19* | i | i | 417%* | CHO-K1 Tl ctr=-7;KCNQ1 pot spec=36*;KCNQ2 pot conf=94*;Kir2-1 sel=-5;KCNQ2 W236L pot=i
Cc1nn(S(=O)(=O)c2ccccc2)c(C)c1S(=O)(=O)N1CCOCC1 | nt | i | nt | nt
CC(C)(C)C(=O)/C=C/Nc1ccccc1O | 9* | i | i | 71%* | CHO-K1 Tl ctr=-12;KCNQ1 pot spec=78*;KCNQ2 pot conf=59*;Kir2-1 sel=-14;KCNQ2 W236L pot=1.6%*
Cc1ccc(-c2cnc(C3CC3)o2)cc1S(=O)(=O)Nc1ccccc1 | nt | i | nt | nt
CC(=O)N1c2ccc(S(=O)(=O)N(C)CC(=O)NCc3ccc(C)cc3)cc2CC1C (stereo not given) | nt | i | nt | nt
Nc1c(Cl)cc(-c2csc(N3CCCC3c3nc4cc(Cl)c(N5CCCCC5)cc4n3CCOCCO)n2)cc1Cl (stereo not given) | 6.3* | i | i | i | CHO-K1 Tl ctr=3.5*;KCNQ1 pot spec=-22;KCNQ2 pot conf=-11;Kir2-1 sel=-24;KCNQ2 W236L pot=i
CCn1c(CC(=O)Nc2ccccc2)nnc1SCC(=O)Nc1nnc(C)s1 | 0.7 | i | nt | nt
CC(C)(C)n1nc2c(c1NC(=O)Cc1ccc(F)cc1)CSC2 | 14* | i | i | i | CHO-K1 Tl ctr=1.6*;KCNQ1 pot spec=-16;KCNQ2 pot conf=84*;Kir2-1 sel=-45;KCNQ2 W236L pot=i
Cc1cccc(NC(=S)NC(=O)c2cc(-c3ccccc3)nc3ccccc23)c1 | 3.5 | i | nt | nt
O=C(NCc1ccco1)C(c1cccs1)N(C(=O)C1COc2ccccc2O1)c1cccc(O)c1 (stereo not given) | nt | i | nt | nt
CC(Nc1ccc(Cl)cc1)c1cc(Cl)ccc1O (stereo not given) | 4.2 | i | 59%* | i
O=C(Nc1cccc(O)c1)c1cc(S(=O)(=O)N2CCCC2)ccc1Cl | 5.3* | i | i | i | CHO-K1 Tl ctr=40*;KCNQ1 pot spec=-7;KCNQ2 pot conf=-12;Kir2-1 sel=-27
O=C(c1ccccn1)N1N=C2/C(=C/c3ccccc3)CCCC2C1c1ccccc1 (stereo not given) | nt | i | nt | nt
C=C(C)CNC(=S)N/N=C/C1=CCC2CC1C2(C)C (stereo not given) | 1.4 | i | nt | nt
CCOCCn1c(SC(C)C(C)=O)nc2c1c(=O)[nH]c(=O)n2C (stereo not given) | nt | i | nt | nt
Cc1ccc(CNc2ccccc2C(=O)O)s1 | nt | i | nt | nt
COc1ccc(NC(=O)CSC(C)c2nc3ccccc3c(=O)[nH]2)cc1 (stereo not given) | nt | i | nt | nt
COC(=O)C1CCN(C2CC(=O)N(c3cc(C)cc(C)c3)C2=O)CC1 (stereo not given) | 1.3 | i | nt | nt
COc1cc(CNCc2ccccn2)ccc1OCC(N)=O | 1.8 | i | nt | nt
CCOC(=O)c1c(NC(=O)Cc2cccs2)sc2c1CCCC2 | nt | i | nt | nt
COc1cc(OC)cc(C(=O)Nc2ccc(C(=O)c3ccncc3)cc2)c1 | 11* | i | i | i | CHO-K1 Tl ctr=28*;KCNQ1 pot spec=42*;KCNQ2 pot conf=20*;Kir2-1 sel=-36;KCNQ2 W236L pot=i
CCOC(=O)Cn1nc(-c2ccccc2)c2ccccc2c1=O | 0.13 | i | nt | nt
O=C(CS(=O)CC(=O)NC12CC3CC(CC(C3)C1)C2)Nc1ccc(F)cc1 (stereo not given) | 0.19 | i | nt | nt
O=C(CCS(=O)(=O)CCN1CCOCC1)NCNC(=O)CCS(=O)(=O)CCN1CCOCC1 | nt | i | nt | nt
COC(=O)C1=C(C)N(Cc2ccccc2)C(=NCCc2cccnc2)N[C@H]1c1ccccc1 | 2.6 | i | i | i
CCC(C)c1ccc(NC(=O)c2ccco2)cc1 (stereo not given) | 12* | i | i | i | CHO-K1 Tl ctr=26*;KCNQ1 pot spec=-10;KCNQ2 pot conf=38*;Kir2-1 sel=-12;KCNQ2 W236L pot=i
COc1ccccc1CNS(=O)(=O)c1ccc(Br)s1 | nt | i | nt | nt

Source: PubChem BioAssay (Johns Hopkins Ion Channel Center)
